Results as given in PubChem BioAssay (Tox21).
Inconclusive results are not listed. Active and inactive are the calls of the source. Unless noted, calls come from the whole dose curve; as a rule, active = well fitted curve in the direction sought with a large enough effect in the repeat runs; inconclusive = weak or mixed curves; inactive = no such curve, though single readings can be large; an effect the other way counts as inactive or inconclusive.

Experiments:
[1] = qHTS RealTime-Glo MT Cell Viability Assay in HEK293 cells - 0 hour (AID 1224880); note: top concentration of the series differs between compounds; nearly all actives have a fitted effect of over 45% in size
Outline: (§1)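 600 cells/well were plated with the nonlytic NanoLuc/prosubstrate reagent, pre-incubated 5 h, then given 23 nL of compound in DMSO. Incubation at 37 C for 40 h, with luminescence from viable-cell-reduced substrate read repeatedly from 0 h.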

[2] = A CellTox Green Cytotoxicity Assay to monitor cytotoxicity in HEK293 cells - 32 hour (AID 1224881); note: nearly all actives have a fitted effect of over 40% in size
Outline: (§2)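 HEK293 cells, 600/well, were preincubated 5 hours and then exposed to compounds at 37 C for up to 40 hours. A cell-impermeant cyanine dye staining dead-cell DNA was read by fluorescence at 0, 8, 16, 24, 32 and 40 h time points.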

[3] = A CellTox Green Cytotoxicity Assay to monitor cytotoxicity in HEK293 cells - 8 hour (AID 1224884); note: nearly all actives have a fitted effect of over 35% in size
Outline: as §2

[4] = qHTS RealTime-Glo MT Cell Viability Assay in HepG2 cells - 16 hour (AID 1224885); note: nearly all actives have a fitted effect of over 50% in size
Outline: (§3)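 Compound treatment began 5 h after plating HepG2 cells (600/well) with NanoLuc luciferase and prosubstrate. Plates stayed at 37 C for 40 h; luminescence was captured at six time points, 0 h through 40 h.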

[5] = qHTS RealTime-Glo MT Cell Viability Assay in HEK293 cells - 24 hour (AID 1224886); note: top concentration of the series differs between compounds; nearly all actives have a fitted effect of over 50% in size
Outline: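 Quantitative high-throughput screen of the Tox21 10K library in HEK293: cells and RealTime-Glo reagents plated together, compound added at 5 h, luminescence monitored through 40 h at 37 C.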

[6] = qHTS RealTime-Glo MT Cell Viability Assay in HEK293 cells - 8 hour (AID 1224887); note: top concentration of the series differs between compounds; nearly all actives have a fitted effect of over 50% in size
Outline: as §1

[7] = A CellTox Green Cytotoxicity Assay to monitor cytotoxicity in HEK293 cells - 16 hour (AID 1224888); note: nearly all actives have a fitted effect of over 35% in size
Outline: as §2

[8] = qHTS RealTime-Glo MT Cell Viability Assay in HepG2 cells - 0 hour (AID 1224889); note: nearly all actives have a fitted effect of over 50% in size
Outline: as §3

[9] = A CellTox Green Cytotoxicity Assay to monitor cytotoxicity in HepG2 cells - 8 hour (AID 1224890); note: nearly all actives have a fitted effect of over 45% in size
Outline: (§4)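 HepG2 cells, 600/well, preincubated 5 h with CellTox Green dye, then exposed to Tox21 compounds in DMSO at 37 C for up to 40 h. Dead-cell DNA fluorescence read at the indicated time point.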

[10] = qHTS assay to identify small molecule antagonists of the androgen receptor (AR) signaling pathway using the MDA cell line in the presence of 0.5 nM R1881 - cell viability counter screen (AID 1259242); note: nearly all actives have a fitted effect of over 45% in size
Outline: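 MDA-kb2 cells (MMTV-luciferase, AR/GR responsive) were treated with compounds plus 0.5 nM R1881 (final) for 16 hr at 37C, 0% CO2. Viability was then read in the same wells as live-cell protease fluorescence (CellTiter-Fluor, 30 min).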

[11] = target: Androgen receptor (Homo sapiens) (UniProt P10275); assay: qHTS assay to identify small molecule antagonists of the androgen receptor (AR) signaling pathway using the MDA cell line in the presence of 0.5 nM R1881 (AID 1259243); note: nearly all actives have a fitted effect of over 50% in size
Outline: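 MDA-kb2 cells (MMTV-luciferase, responsive to AR and GR) at 3,000/well, rested 5 h at 37C, 0% CO2, then given compounds plus 0.5 nM R1881 (final) for 16 hr. Luciferase read with ONE-Glo after 30 min at room temperature.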

[12] = target: Estrogen receptor (Homo sapiens) (UniProt P03372); assay: qHTS assay to identify small molecule antagonists of the estrogen receptor alpha (ER-alpha) signaling pathway using the BG1 cell line in the presence of 0.1 nM 17-beta-estradiol (AID 1259244); note: nearly all actives have a fitted effect of over 50% in size
Outline: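 VM7Luc4E2 cells (endogenous full-length ER-alpha, 4×ERE-luciferase), kept 5 days in phenol red-free, charcoal-stripped FBS medium; 4,000 cells/well. Compounds added with 0.1 nM (final) 17beta-estradiol, 22 hr at 37C; luminescence read with ONE-Glo after 30 min.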

[13] = qHTS assay to identify small molecule phospholipidosis (PLD) inducers (AID 1259344; active = well fitted curve in the direction sought with a large enough effect; an effect the other way counts as inactive or inconclusive)
Outline: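 Fluorescent phospholipid staining (LipidTOX Red) measured by automated microscopy in fixed HepG2 cells after 24 h treatment; nuclei counterstained with Hoechst 33342; amiodarone as reference inducer.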

[14] = qHTS assay to identify small molecule HDAC inhibitors (AID 1259364); note: top concentration of the series differs between compounds; nearly all actives have a fitted effect of over 45% in size
Outline: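 Wild-type HCT-116 cells, plated overnight at 37 C, exposed to compounds 2 hr at 37 C; luminogenic HDAC-Glo substrate then added 30 min at room temperature. Luminescence reports relative endogenous class I/II HDAC activity.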

[15] = qHTS assay to identify small molecule HDAC inhibitors - cell viability counter screen (AID 1259365)
Outline: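 After overnight seeding at 1,500 cells per well, wild-type HCT-116 cultures took up compounds in DMSO for 2hr at 37 C. Viable cell content came from luminescence with CellTiter-Glo.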

[16] = qHTS assay to identify small molecule agonists of the sonic hedgehog signaling (Shh) pathway - cell viability counter screen (AID 1259366); note: nearly all actives have a fitted effect of over 50% in size
Outline: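 Same-well cytotoxicity read. Gli1-Luc reporter 3T3 cells; compounds 24hr, 37C/5% CO2; CellTiter-Fluor fluorescence.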

[17] = qHTS assay to identify small molecule antagonists of the sonic hedgehog signaling (Shh) pathway - cell viability counter screen (AID 1259367); note: nearly all actives have a fitted effect of over 55% in size
Outline: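 Using CellTiter-Fluor, viability of Gli1-Luc reporter 3T3 cells is read by fluorescence in the wells used for the Shh luciferase assay. Treatment lasts 23 hr with conditioned medium, then reagent 1 hr at 37C.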

[18] = A CellTox Green Cytotoxicity Assay to monitor cytotoxicity in HepG2 cells - 0 hour (AID 1224882); note: nearly all actives have a fitted effect of over 35% in size
Outline: as §4

[19] = A CellTox Green Cytotoxicity Assay to monitor cytotoxicity in HepG2 cells - 32 hour (AID 1224883); note: nearly all actives have a fitted effect of over 50% in size
Outline: as §4

[20] = qHTS assay to identify small molecule antagonists of the estrogen receptor alpha (ER-alpha) signaling pathway using the BG1 cell line in the presence of 0.1 nM 17-beta-estradiol - cell viability counter screen (AID 1259241); note: nearly all actives have a fitted effect of over 40% in size
Outline: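 Estradiol-stimulated (0.1 nM) VM7Luc4E2 cells exposed to compounds 22 hr; viability measured by fluorescence of cleaved CellTiter-Fluor substrate after 30 min.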

Measured: Potency

Sequence of Estrogen receptor (Homo sapiens) (P03372 whole entry, looked up): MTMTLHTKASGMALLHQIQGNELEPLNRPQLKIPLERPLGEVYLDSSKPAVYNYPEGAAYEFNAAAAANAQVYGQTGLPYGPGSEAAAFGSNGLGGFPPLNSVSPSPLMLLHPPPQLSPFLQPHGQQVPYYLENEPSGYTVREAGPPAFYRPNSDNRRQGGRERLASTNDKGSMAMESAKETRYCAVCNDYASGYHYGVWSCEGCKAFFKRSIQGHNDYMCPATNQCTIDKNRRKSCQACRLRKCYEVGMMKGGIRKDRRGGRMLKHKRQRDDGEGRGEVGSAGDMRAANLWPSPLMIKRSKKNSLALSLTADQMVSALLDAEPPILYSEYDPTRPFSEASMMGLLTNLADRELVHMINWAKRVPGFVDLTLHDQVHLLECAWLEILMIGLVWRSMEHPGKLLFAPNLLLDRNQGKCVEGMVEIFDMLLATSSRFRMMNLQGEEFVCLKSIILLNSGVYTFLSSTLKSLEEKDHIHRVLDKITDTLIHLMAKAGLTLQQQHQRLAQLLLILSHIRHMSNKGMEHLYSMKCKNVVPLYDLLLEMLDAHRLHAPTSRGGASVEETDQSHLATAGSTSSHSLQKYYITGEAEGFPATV
Sequence of Androgen receptor (Homo sapiens) (P10275 whole entry, looked up): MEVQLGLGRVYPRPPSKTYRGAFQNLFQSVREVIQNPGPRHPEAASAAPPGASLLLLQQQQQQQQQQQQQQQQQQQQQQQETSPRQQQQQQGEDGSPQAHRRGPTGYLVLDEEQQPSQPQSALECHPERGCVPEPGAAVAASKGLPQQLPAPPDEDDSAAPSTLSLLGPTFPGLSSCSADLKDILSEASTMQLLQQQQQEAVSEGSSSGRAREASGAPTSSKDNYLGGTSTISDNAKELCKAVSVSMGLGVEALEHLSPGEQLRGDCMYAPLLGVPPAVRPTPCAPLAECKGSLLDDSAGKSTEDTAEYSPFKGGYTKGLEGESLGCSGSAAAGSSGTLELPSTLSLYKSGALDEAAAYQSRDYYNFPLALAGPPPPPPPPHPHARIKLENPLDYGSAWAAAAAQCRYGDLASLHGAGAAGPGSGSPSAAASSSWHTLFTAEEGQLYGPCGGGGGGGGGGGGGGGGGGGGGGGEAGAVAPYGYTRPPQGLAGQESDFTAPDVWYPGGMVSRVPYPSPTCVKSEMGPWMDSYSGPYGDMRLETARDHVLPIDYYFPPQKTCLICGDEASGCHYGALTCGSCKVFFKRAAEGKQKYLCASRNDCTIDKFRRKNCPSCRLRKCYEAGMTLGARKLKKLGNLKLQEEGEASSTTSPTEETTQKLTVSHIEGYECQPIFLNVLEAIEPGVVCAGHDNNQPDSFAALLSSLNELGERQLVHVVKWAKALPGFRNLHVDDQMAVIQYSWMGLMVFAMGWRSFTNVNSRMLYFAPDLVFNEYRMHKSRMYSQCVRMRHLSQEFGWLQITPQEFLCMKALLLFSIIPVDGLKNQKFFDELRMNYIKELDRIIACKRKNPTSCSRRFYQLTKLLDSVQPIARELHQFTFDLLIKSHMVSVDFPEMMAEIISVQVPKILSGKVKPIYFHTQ

CCN[C@@H](C)Cc1ccccc1
not listed: [18] | [19] | [20]
inactive: all other assays above

CNC(=O)Oc1ccccc1C(C)C
not listed: [1] | [12] | [13]
inactive: all other assays above

CCCC[N+](=O)[O-]
not listed: [2] | [11] | [13] | [14] | [18]
inactive: all other assays above

O=S1(=O)OCCO1
not listed: [1] | [12] | [13]
inactive: all other assays above

CS(=O)(=O)c1ccc(C(=O)C2C(=O)CCCC2=O)c(Cl)c1COCC(F)(F)F
not listed: [5] | [11] | [13] | [18] | [19]
inactive: all other assays above

C=CC(=O)OCCN(C)C
not listed: [11] | [12] | [13] | [18]
inactive: all other assays above

COc1cc(CC(C)N)cc(OC)c1OC (stereo not drawn)
not listed: [1] | [11] | [14]
inactive: all other assays above

CC(C)[C@]12CC(=O)[C@H](C)[C@H]1C2
not listed: [1] | [11] | [12] | [13] | [15] | [18]
inactive: all other assays above
